Results from PubChem BioAssay (EPA / NIEHS).
The source holds several records for some structures; these can differ, active in one and inactive in another. Activity calls are given as the source filed them. How the source made its calls: active means hit-call score of the fitted dose curve at least 0.9, where 1 is the maximum; inactive means score below 0.9.

What follows are compounds tested against Nuclear respiratory factor 1 (Homo sapiens) (UniProt Q16656) (assay: ATG_NRF1_CIS: Attagene CIS-FACTORIAL HepG2 Assay for human Nuclear Respiratory Factor 1 (NRF1) Orphan Gene (AID 2282987)). Conditions: HepG2 NRF1 cis-element reporter, Attagene multiplex; actives raise or lower the signal.
Description: ATG_CIS is a cell-based, multiplexed-readout assay that uses HepG2, a human liver cell line, with measurements taken at 24 hours after chemical dosing in a 24-well plate.ATG_NRF1_CIS is one of 52 assay component(s) measured or calculated from the ATG_CIS assay. It is designed to make measurements of mRNA induction, a form of inducible reporter, as detected with fluorescence intensity signals by Reverse transcription polymerase chain reaction (RT-PCR) and Capillary electrophoresis technology.Data from the assay component ATG_NRF1_CIS was analyzed into 1 assay endpoint. This assay endpoint, ATG_NRF1_CIS, was analyzed with bidirectional fitting relative to DMSO as the negative control and baseline of activity. Using a type of inducible reporter, measures of mRNA for gain or loss-of-signal activity can be used to understand the reporter gene at the transcription factor-level as they relate to the gene NRF1. Furthermore, this assay endpoint can be referred to as a primary readout, because this assay has produced multiple assay endpoints where this one serves a reporter gene function. To generalize the intended target to other relatable targets, this assay endpoint is annotated to the dna binding intended target family, where the subfamily is nuclear respiratory factors.
Human liver HepG2 cells are transiently transfected with multiple reporter transcription units (MRTUs) in 6-well plates using FuGene 6 reagent (Roche; 3 ml FuGene/1 mg DNA). The MRTU constructs are regulated by a cis-regulating element (promoter). […] A major difference between the CIS and TRANS system is that in CIS activities of endogenous TFs are measured, whereas the TRANS assay evaluates changes in activities of exogenous, chimeric NR-Gal4 proteins. […] At the end of 24 hour incubation, total RNA was isolated using TriZol reagent (Invitrogen). The isolated RNA is then reverse-transcribed using oligo(dT) primer and Mo-MLV reverse transcriptase (Invitrogen) with DNAse I (Ambion) treatment for 30 min. The one-tenth of the produced cDNA was amplified by PCR using Taq DNA polymerase (Invitrogen) and two reporter sequence-specific primers. The PCR products were fluorescently labeled by primer extension with 6-arboxyfluorescein (6-FAM) 5'-labeled reporter sequence-specific primer (2 min at 95 C, 20 s at 68 C and 10 min at 72 C) and these products were digested with 5U of HpaI (New England Biolabs) for 2h at 37 C. The fragments were purified using Qiaquick PCR columns (Qiagen), analyzed on an ABI 3130xL genetic analyzer (Applied Biosystems) with peak positions identified by using a set of X-rhodamine (ROX)-labeled MapMarker1000 molecular weight standards (BioVentures). The raw capillary electrophoresis data was processed using Attagraph software (Attagene).

Chain of Nuclear respiratory factor 1 (Homo sapiens) (Q16656 whole entry, looked up): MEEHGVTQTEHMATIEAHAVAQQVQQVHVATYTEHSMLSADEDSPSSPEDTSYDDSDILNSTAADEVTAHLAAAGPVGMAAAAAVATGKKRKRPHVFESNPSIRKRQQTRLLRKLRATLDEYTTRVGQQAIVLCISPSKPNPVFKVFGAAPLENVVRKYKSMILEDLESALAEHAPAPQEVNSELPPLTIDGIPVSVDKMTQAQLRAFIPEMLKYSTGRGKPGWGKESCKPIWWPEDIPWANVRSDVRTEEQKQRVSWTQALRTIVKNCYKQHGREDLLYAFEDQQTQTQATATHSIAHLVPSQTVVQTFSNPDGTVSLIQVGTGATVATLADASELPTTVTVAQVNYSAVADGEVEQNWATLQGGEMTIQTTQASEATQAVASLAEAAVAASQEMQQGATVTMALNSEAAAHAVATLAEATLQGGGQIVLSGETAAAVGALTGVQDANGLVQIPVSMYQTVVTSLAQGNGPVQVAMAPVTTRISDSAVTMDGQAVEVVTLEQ

Row | Compound | outcome | AC50
1 | CC1(C)[C@H](C(=O)O[C@H](C#N)c2cccc(Oc3ccccc3)c2)[C@@H]1/C=C(\Cl)C(F)(F)F | inactive | 
2 | CC(C)(C)c1ccc(CCOc2ncnc3ccccc23)cc1 | inactive | 
3 | O=c1oc2ccccc2c(O)c1C(CC(O)c1ccc(-c2ccc(Br)cc2)cc1)c1ccccc1 (stereo not given) | inactive | 19.6 µM (active)
4 | Cc1cc(Cl)ccc1O | inactive | 
5 | O=C(O)COc1ccc(Cl)cc1 | inactive | 
6 | Cc1ccccc1OP(=O)(Oc1ccccc1)Oc1ccccc1 | inactive | 
7 | O=C(Cc1ccccc1)OCCc1ccccc1 | inactive | 
8 | Oc1c(Br)cc(Br)cc1Br | inactive | 
9 | c1cc[c]([Sb]([c]2ccccc2)[c]2ccccc2)cc1 | inactive | 
10 | O=C(CCl)NCO | inactive | 
11 | O=C=Nc1ccc(Cl)cc1 | inactive | 
12 | Nc1c(Oc2ccccc2)cc(O)c2c1C(=O)c1ccccc1C2=O | inactive | 
13 | CC(C)(C)c1ccccc1O |  | 100 µM (active)
14 | O=c1[nH]c2ccccc2n1C1CCN(CCCC(c2ccc(F)cc2)c2ccc(F)cc2)CC1 | inactive | 
15 | CN(CCCC(O)c1cccnc1)N=O (stereo not given) | inactive | 
16 | COc1ccccc1N | inactive | 
17 | N#Cc1ccncc1 | inactive | 
18 | COc1nn(C(=O)NS(=O)(=O)c2ccccc2OC(F)(F)F)c(=O)n1C | inactive | 
19 | CNC(=O)CSP(=O)(OC)OC | inactive | 
20 | O=NN1CCOCC1 | inactive | 

Row | Compound | outcome | AC50
21 | CNC(=O)N(C)c1nc2ccccc2s1 | inactive | 
22 | O=S(=O)(Oc1ccc(Cl)cc1)c1ccc(Cl)cc1 | inactive | 
23 | O=c1[nH]c(=O)n(Cl)c(=O)n1Cl | inactive | 
24 | CCOP(=S)(OCC)O/N=C(\C#N)c1ccccc1 | inactive | 
25 | ClCCN1CCOCC1 | inactive | 
26 | N#Cc1ccc(Cl)cc1 | inactive | 
27 | CCCCN(CCCC)C(=S)[S-].CCCCN(CCCC)C(=S)[S-].[Ni+2] | inactive | 
28 | Oc1ccc(Cc2ccc(O)cc2)cc1 | inactive | 
29 | C=CC(=O)NC(C)(C)CC(C)=O | inactive | 
30 | CC(C)(c1ccccc1)c1cc(-n2nc3ccccc3n2)c(O)c(C(C)(C)c2ccccc2)c1 | inactive | 
31 | O=C/C(Cl)=C(/Cl)C(=O)O | inactive | 
32 | O=C(NC(=O)c1c(F)cccc1F)Nc1cc(Cl)c(F)c(Cl)c1F | inactive | 
33 | c1ccc2sc(SNC3CCCCC3)nc2c1 | inactive | 
34 | CCCCCCCCCCCCN(C)C |  | 54.2 µM (active)
35 | [F][Sn]([c]1ccccc1)([c]1ccccc1)[c]1ccccc1 |  | 0.294 µM (active)
36 | O=S1OC[C@@H]2[C@H](CO1)[C@]1(Cl)C(Cl)=C(Cl)[C@@]2(Cl)C1(Cl)Cl (stereo not given in full) | inactive | 
37 | CCCCCCCCCCCCc1cccc(S(=O)(=O)O)c1 | inactive | 
38 | CCOP(=S)(OCC)SCS(=O)(=O)C(C)(C)C | inactive | 
39 | CCCCCCCCCCBr | inactive | 
